Screens from PubChem.
EPAC1 ag val: human EPAC1 agonism, validation | O95398 | EPAC1 Rap1b BODIPY-GDP exchange, fluorescence | Potency, µM, for the others: max response, positive = active, usual class: activators | hit rate 1% among 16,000; note: nearly all actives have a fitted effect of over 70% in size
EPAC2 ant val: human EPAC2 antagonism, validation. Q8WZA2. EPAC2 Rap1B BODIPY-GDP exchange, fluorescence. Potency, µM (series often up to 112 µM), inactives show top-dose activity, negative = inhibition, hits mostly inhibitors. hit rate 1.7% among 16,000. AID 1645886;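 note: 100% = activation by cAMP agonist control; nearly all actives have a fitted effect of over 40% in size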
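Fluorescent exchange read-out: 100 nM EPAC2 with 250 nM RAP1B–BODIPY-GDP and 50 uM GDP; BODIPY-GDP release lowers fluorescence. Read at 480/540 nm every 5 min for 30 min at room temperature; normalized to 6.5 mM cAMP.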
Numbers without * were called inactive; ! = not confirmed by another sample. Compounds with a hit are over-represented: about 2.9% of the library has one in this group of screens. Calls come from the whole dose curve; as a rule, active = well fitted curve in the direction sought with a large enough effect; inconclusive = small, poorly fitted or top-dose-only effect, or another doubt; inactive = no such curve, though single readings can be large; an effect the other way counts as inactive or inconclusive. Unless noted, % is set by controls: 0 for no effect and ±100 for the full control effect; potency is the fitted concentration of half-maximal effect.

What do the screens show for `Cc1cc(C)c2nccc(/C=C/c3ccc(N(C)C)cc3)c2c1`?
EPAC1 ag val: 100µM*; EPAC2 ant val: 45%

Results for CC(C)CCC[C@@H](C)[C@H]1CC(=O)C2=C3CC[C@H]4C[C@@H](O)CC[C@]4(C)[C@H]3CC[C@@]21C ?
EPAC1 ag val: -32%; EPAC2 ant val: 5%

How did OC(c1cccnc1)c1ccc2c(c1)CN(Cc1ccc(-c3ccccc3Cl)o1)CCO2 (stereo not given) do in these assays?
EPAC1 ag val: -2%; EPAC2 ant val: -16%

How did COC(=O)C1CCN(Cc2ccc3c(c2)CN(C(=O)C(C)N2CCOCC2)CCO3)CC1 (stereo not given) do in these assays?
EPAC1 ag val: -17%; EPAC2 ant val: -11%

Results for COCCN1CCN(C(=O)c2cnn(-c3nccc(-c4ccccc4OC)n3)c2-c2ccco2)CC1 ?
EPAC1 ag val: -2%; EPAC2 ant val: 48%

What do the screens show for `COc1cccc(-c2nc3cc(SC)ccc3cc2CN(C(=O)c2sccc2C)C2CC2)c1`?
EPAC1 ag val: inconclusive; EPAC2 ant val: 40µM*

What do the screens show for `COC(=O)c1c(C)[nH]c(C)c1C(=O)c1ccccc1Cc1ccccc1`?
EPAC1 ag val: 4%; EPAC2 ant val: 79µM*!

How did CCc1nc2cc(C(=O)N(C)CC3CCCN(C)C3)cc(NC(=O)c3ccccc3OC)c2n1C (stereo not given) do in these assays?
EPAC1 ag val: -9%; EPAC2 ant val: -19%

How did Cc1noc(C)c1-c1nc(N2CCOCC2)c2ccccc2n1 do in these assays?
EPAC1 ag val: -31%; EPAC2 ant val: 2%

What do the screens show for `FC(F)OC(Cl)C(F)(F)F` (stereo not given)?
EPAC1 ag val: 35µM*; EPAC2 ant val: inactive

How did O=C1NC(=O)[C@H]2[C@@H]1[C@@H]1C=C[C@H]2C1 do in these assays?
EPAC1 ag val: 8%; EPAC2 ant val: -10%

How did CCOC(=O)C1=C(C)NC(C)=C(C(=O)OCC)C1c1ccccc1C=CC(=O)OC(C)(C)C do in these assays?
EPAC1 ag val: -59%; EPAC2 ant val: -24%

How did Clc1ccccc1C(c1ccccc1)(c1ccccc1)n1ccnc1 do in these assays?
EPAC1 ag val: inconclusive; EPAC2 ant val: 11µM*!

How did CN(C)c1ncc2nc(-c3ccc(F)cc3)c(=O)n(-c3ccccc3)c2n1 do in these assays?
EPAC1 ag val: 100µM*; EPAC2 ant val: -11%

What do the screens show for `Cc1cnc(C)c(-c2ccc3c(c2)CC(CNC(=O)Cc2c(C)[nH]c4ccccc24)O3)n1` (stereo not given)?
EPAC1 ag val: -7%; EPAC2 ant val: -17%

Results for COC(=O)c1cn([C@@H]2C[C@@H](C(=O)Nc3cccc(SC)c3)N(C3CCCCCC3)C2)nn1 ?
EPAC1 ag val: -4%; EPAC2 ant val: -20%

How did O=c1c(O)c(-c2ccccc2)oc2ccc3occc3c12 do in these assays?
EPAC1 ag val: inconclusive; EPAC2 ant val: 7.1µM*

Results for COc1ccc(/C=C/C(=O)c2cccs2)c(OC)c1 ?
EPAC1 ag val: inconclusive; EPAC2 ant val: -24%

How did CN(C)c1ccc(/C=C/c2c3c(nc4ccccc24)CCCC3)cc1 do in these assays?
EPAC1 ag val: 100µM*; EPAC2 ant val: 84%

What do the screens show for `CC(c1ccon1)N(C)C(=O)c1cnn(-c2ncc3c(n2)-c2ccccc2CC3)c1C1CC1` (stereo not given)?
EPAC1 ag val: -5%; EPAC2 ant val: -37%

Results for CC(O)(COc1ccccc1)c1ccc2c(c1)CN(Cc1cccn1-c1ccccn1)CCO2 (stereo not given) ?
EPAC1 ag val: -5%; EPAC2 ant val: -16%

Results for O=C(NCC1Cc2cc(F)cc(-c3cccnc3)c2O1)c1cnn(-c2ccccc2)c1 (stereo not given) ?
EPAC1 ag val: 6%; EPAC2 ant val: inconclusive

Results for O=C(c1ccncc1)N1CCC2(CC1)CN(c1cccc(-c3ccccc3)c1)C2 ?
EPAC1 ag val: inconclusive; EPAC2 ant val: -41%

How did COc1ccc(-c2nc3cnc(Nc4ccccc4)nc3n(CCC#N)c2=O)cc1 do in these assays?
EPAC1 ag val: 112µM*; EPAC2 ant val: -4%

Results for CC1(C)C2CC[C@]3(C)[C@H](C(=O)C=C4[C@@H]5C[C@@](C)(C(=O)O)CC[C@]5(C)CC[C@]43C)[C@@]2(C)CC[C@@H]1O[C@H]1O[C@H](C(=O)O)[C@@H](O)[C@H](O)[C@H]1O[C@@H]1O[C@H](C(=O)O)[C@@H](O)[C@H](O)[C@H]1O (stereo not given in full) ?
EPAC1 ag val: 4%; EPAC2 ant val: inconclusive
